Laboratory results as given in PubChem BioAssay (Tox21).
Records with an inconclusive call do not appear. The source made the active and inactive calls. Unless noted, calls follow the shape of the dose curve; as a rule, active = well fitted curve in the direction sought with a large enough effect in the repeat runs; inconclusive = weak or mixed curves; inactive = no such curve, though single readings can be large; an effect the other way counts as inactive or inconclusive.

Tests used:
[1] = qHTS assay for small molecules that induce genotoxicity in human embryonic kidney cells expressing luciferase-tagged ATAD5 - cell viability (AID 651634; calls by dose curve; also: nearly all actives have a fitted effect of over 25% in size; also: potency is read from the fitted curve at half-maximal effect)
In short: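 Here HEK293T cells with the ATAD5 luciferase reporter are incubated with test compounds for 15.5 hr, and cytotoxicity is then gauged by measuring protease activity in live cells using fluorescence.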

[2] = qHTS assay for small molecule disruptors of the mitochondrial membrane potential (AID 720635); also: potency is read from the fitted curve at half-maximal effect
In short: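 HepG2 cells (2,000/well) attached overnight at 37C, then took compound for 1 hr at 37C, 5% CO2. Mito-MPS dye was added for 30 min; fluorescence was read at 490/535 nm (monomers) and 540/590 nm (aggregates).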

[3] = qHTS assay to test for compound auto fluorescence at 590 nm (red) in HepG2 cells (AID 720674)
In short: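 Rose Bengal sodium served as the red fluorophore standard. HepG2 monolayers (overnight attachment, MEM with 10% FBS) were exposed to test compounds for 1 hr at 37 C and read at Ex 540/Em 590 nm.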

[4] = qHTS assay to test for compound auto fluorescence at 535 nm (green) in HepG2 cells (AID 720675)
[5] = qHTS assay to test for compound auto fluorescence at 460 nm (blue) in HEK293 cells (AID 720678)
In short: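 Blue read-out at excitation 405 nm and emission 460 nm follows overnight compound exposure of HEK293 cells at 37C in 5% CO2. Activity is given as auto fluorescence equivalency to triamterene.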

[6] = qHTS assay to test for compound auto fluorescence at 535 nm (green) in HEK293 cells (AID 720680)
[7] = qHTS assay to test for compound auto fluorescence at 460 nm (blue) in HEK293 cell free culture (AID 720681)
In short: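 Test compounds were pinned into cell-free culture medium (DMEM with 10% FBS) and fluorescence was read directly at Ex/Em 405/460 nm. Signals were expressed as fluorescence equivalents of triamterene, with DMSO vehicle as control.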

[8] = qHTS assay to test for compound auto fluorescence at 535 nm (green) in HEK293 cell free culture (AID 720682)
In short: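 Compounds were pin-transferred into cell-free DMEM with 10% FBS, and green fluorescence was read at excitation 485 nm and emission 535 nm. Intensities were expressed as fluorescein-equivalent values.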

[9] = qHTS assay to test for compound auto fluorescence at 590 nm (red) in HEK293 cell free culture (AID 720683)
In short: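 Tox21 10K library compounds were pinned into cell-free DMEM with 10% FBS and fluorescence was read at excitation 540 nm. Activity is expressed as Rose Bengal sodium equivalency.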

[10] = qHTS assay to test for compound auto fluorescence at 590 nm (red) in HepG2 cell free culture (AID 720684)
In short: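 Readout: intrinsic compound fluorescence at 590 nm emission after 540 nm excitation, scaled to Rose Bengal sodium. Matrix was cell-free MEM with 10% FBS; DMSO vehicle wells served as control.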

[11] = qHTS assay to test for compound auto fluorescence at 460 nm (blue) in HepG2 cell free culture (AID 720685)
In short: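 Cell-free plates of MEM plus 10% FBS received 23 nL compound or DMSO vehicle; blue-channel (405/460 nm) intensity scored against triamterene as reference fluorophore.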

[12] = qHTS assay to test for compound auto fluorescence at 535 nm (green) in HepG2 cell free culture (AID 720686)
[13] = qHTS assay to test for compound auto fluorescence at 460 nm (blue) in HepG2 cells (AID 720687)
In short: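 Cells (2,000/well in MEM with 10% FBS) attached overnight at 37 C, then were exposed to compound or DMSO for 1 hr at 37 C, 5% CO2. Fluorescence read at Ex/Em 405/460 nm, expressed as triamterene-equivalent signal.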

[14] = target: Glucocorticoid receptor (Homo sapiens) (UniProt P04150); assay: qHTS assay to identify small molecule antagonists of the glucocorticoid receptor (GR) signaling pathway (AID 720692; active = well fitted inhibition curve with a large enough effect in the signal ratio in the repeat runs, not every such curve was filed as active; the % refers to the signal ratio; also: potency is read from the fitted curve at half-maximal effect)
In short: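 In a 1536-well cell format, compounds were added 4 h after seeding GR-bla HeLa cells, together with dexamethasone at 5 nM final; reporter activity was measured by FRET-substrate fluorescence following 18 h at 37 C.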

[15] = qHTS assay for small molecule agonists of the p53 signaling pathway - cell viability (AID 651633; calls by dose curve; also: nearly all actives have a fitted effect of over 30% in size; also: potency is read from the fitted curve at half-maximal effect;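 as to activity change, negative = cytotoxicity: p53RE-bla HCT reporter cells with a stable beta-lactamase p53 reporter; series mostly up to about 83 µM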)
In short: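 p53RE-bla cells, seeded at 4,000 per well and rested 5 h at 37 C/5% CO2, received compounds in DMSO for 16 h at 37 C. CellTiter-Glo was then added, and luminescence was read after 30 min at room temperature to gauge cytotoxicity.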

[16] = qHTS assay for small molecule disruptors of the mitochondrial membrane potential - cell viability (AID 720634; calls by dose curve;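 also: human HepG2 liver cancer cells; series mostly up to about 83 µM; nearly all actives have a fitted effect of over 20% in size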)
In short: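 Viability of HepG2 cells is scored from ATP content by luminescence; cells are exposed to compound for 1 hr at 37 C and 5% CO2, then dosed with m-MPI dye before the CellTiter-Glo reagent.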

[17] = qHTS assay to test for compound auto fluorescence at 590 nm (red) in HEK293 cells (AID 720679)
In short: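 Red channel, Ex/Em 540/590nm; signal expressed as equivalency to Rose Bengal sodium. HEK293, 2,000 cells/well, 10% dialyzed FBS; 23 nL compound pinned after 4-5 hr attachment; overnight 37C/5% CO2 before reading.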

[18] = target: Glucocorticoid receptor (Homo sapiens) (UniProt P04150); assay: qHTS assay to identify small molecule agonists of the glucocorticoid receptor (GR) signaling pathway (AID 720691; active = well fitted activation curve with a large enough effect in the signal ratio in the repeat runs, not every such curve was filed as active; the % refers to the signal ratio)
In short: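 Compounds in DMSO, alongside positive controls, were added to GR-bla HeLa reporter cells and incubated 18 h at 37 C; GRE-driven beta-lactamase was detected by fluorescence after 2 h with FRET substrate at room temperature.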

[19] = qHTS assay for small molecules that induce genotoxicity in human embryonic kidney cells expressing luciferase-tagged ATAD5 (AID 651632); also: nearly all actives have a fitted effect of over 15% in size
In short: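 DMSO vehicle served as the control. HEK293T reporter cells, 16 hr at 37C, then 30 min Amplite at room temperature; ATAD5 induction is measured as luciferase activity.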
% is scaled to controls: 0 for no effect and ±100 for the full control effect.

Sequence of Glucocorticoid receptor (Homo sapiens) (P04150 whole entry, looked up): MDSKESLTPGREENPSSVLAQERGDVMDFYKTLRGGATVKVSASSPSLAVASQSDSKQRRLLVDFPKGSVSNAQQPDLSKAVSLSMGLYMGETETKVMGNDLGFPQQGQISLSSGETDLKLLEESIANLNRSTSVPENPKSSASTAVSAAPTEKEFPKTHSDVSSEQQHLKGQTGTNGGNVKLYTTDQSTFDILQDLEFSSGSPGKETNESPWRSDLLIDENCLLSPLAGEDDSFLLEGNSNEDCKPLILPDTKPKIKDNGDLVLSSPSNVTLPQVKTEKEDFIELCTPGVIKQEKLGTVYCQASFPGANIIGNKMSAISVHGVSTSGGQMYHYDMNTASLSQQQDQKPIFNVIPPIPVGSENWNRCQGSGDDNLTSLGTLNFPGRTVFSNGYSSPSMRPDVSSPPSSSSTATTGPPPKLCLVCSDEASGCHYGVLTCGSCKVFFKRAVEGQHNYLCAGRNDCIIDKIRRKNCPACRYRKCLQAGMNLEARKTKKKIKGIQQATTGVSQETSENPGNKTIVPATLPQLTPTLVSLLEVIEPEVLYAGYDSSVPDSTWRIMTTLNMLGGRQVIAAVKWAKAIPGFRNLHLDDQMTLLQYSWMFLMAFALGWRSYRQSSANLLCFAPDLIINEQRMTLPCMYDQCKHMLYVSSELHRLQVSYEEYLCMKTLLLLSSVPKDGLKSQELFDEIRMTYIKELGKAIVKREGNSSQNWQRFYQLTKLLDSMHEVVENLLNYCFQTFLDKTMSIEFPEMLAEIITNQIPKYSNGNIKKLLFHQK

Oc1ccc2c(c1)Cc1ccccc1-2
active: Potency [2] 27.3 µM | Potency [14] 19.5 µM
inactive: Potency [1] | outcome [3] | outcome [4] | Potency [5] | outcome [6] | Potency [7] | outcome [8] | outcome [9] | outcome [10] | Potency [11] | outcome [12] | Potency [13]

O=C1OC(=O)c2c(Br)c(Br)c(Br)c(Br)c21
inactive: Potency [15] | Potency [1] | outcome [16] | Potency [2] | outcome [3] | outcome [4] | Potency [5] | outcome [17] | outcome [6] | Potency [7] | outcome [8] | outcome [9] | outcome [10] | Potency [11] | outcome [12] | Potency [13] | Potency [18] | Potency [14]

O=C(CCS)OCC(COC(=O)CCS)(COC(=O)CCS)COC(=O)CCS
inactive: Potency [19] | Potency [15] | outcome [16] | outcome [3] | outcome [4] | Potency [5] | outcome [17] | Potency [7] | outcome [8] | outcome [9] | outcome [10] | Potency [11] | outcome [12] | Potency [13] | Potency [18] | Potency [14]

CCN(CC)C(=O)/C(C#N)=C/c1cc(O)c(O)c([N+](=O)[O-])c1
inactive: Potency [15] | outcome [3] | Potency [5] | outcome [17] | outcome [6] | Potency [7] | outcome [8] | outcome [9] | outcome [10] | Potency [11] | outcome [12] | Potency [13]
active: Potency [1] 26.6 µM

CCCCOC(=O)CCCCC(=O)OCCCC
inactive: Potency [19] | Potency [15] | outcome [16] | Potency [2] | outcome [3] | outcome [4] | Potency [5] | outcome [17] | outcome [6] | Potency [7] | outcome [8] | outcome [9] | outcome [10] | Potency [11] | outcome [12] | Potency [13] | Potency [18] | Potency [14]

CNC1CCCN(c2c(F)cc3c(=O)c(C(=O)O)cn(C4CC4)c3c2OC)C1 (stereo unspecified)
inactive: Potency [19] | Potency [1] | outcome [16] | Potency [2] | outcome [3] | Potency [5] | outcome [6] | Potency [7] | outcome [8] | outcome [9] | outcome [10] | Potency [11] | outcome [12] | Potency [13]

CC1CCC(C(C)CS)CC1S (stereo unspecified)
active: Potency [15] 54.5 µM
inactive: Potency [19] | Potency [2] | outcome [3] | outcome [4] | Potency [5] | outcome [6] | Potency [7] | outcome [8] | outcome [9] | Potency [11] | outcome [12] | Potency [13] | Potency [18]

COc1cc(NC(C)CCCN)c2ncccc2c1 (stereo unspecified)
inactive: Potency [19] | fluorescence, relative to Rose Bengal [3] -0.0926% [at 18.6 µM] | fluorescence, % of fluorescein control [4] -0.0145% [at 18.6 µM] | fluorescence, % of triamterene [5] 1.22% [at 18.6 µM] | fluorescence, % of fluorescent control [17] -0.0138% [at 18.6 µM] | fluorescence, % of fluorescein [6] -0.0105% [at 18.6 µM] | fluorescence, % of fluorescent control [7] 1.01% [at 18.6 µM] | activity change [8] 0.0005% [at 18.6 µM] | fluorescence, % of fluorescent control [9] -0.109% [at 18.6 µM] | fluorescence, % of fluorescent control [11] 0.907% [at 18.6 µM] | fluorescence, % of fluorescein control [12] -0.0264% [at 18.6 µM] | fluorescence, % of fluorescent control [13] 0.746% [at 18.6 µM]

CN1CCCN(C(c2ccccc2)c2ccc(Cl)cc2)CC1 (stereo unspecified)
inactive: Potency [19] | Potency [1] | outcome [16] | outcome [3] | outcome [4] | Potency [5] | outcome [6] | Potency [7] | outcome [8] | outcome [9] | outcome [10] | Potency [11] | outcome [12] | Potency [13] | Potency [18]

O=C(c1ccccc1)C1CCC1
inactive: Potency [19] | Potency [15] | outcome [16] | Potency [2] | outcome [3] | outcome [4] | Potency [5] | outcome [17] | outcome [6] | Potency [7] | outcome [8] | outcome [9] | outcome [10] | Potency [11] | outcome [12] | Potency [13] | Potency [18]

CCC(Cl)CC(Cl)C(Cl)C(Cl)C(Cl)C(C)Cl (stereo unspecified)
inactive: activation [19] 8.79% [at 17.9 µM] | activity, negative = cytotoxicity [1] 13% [at 17.9 µM] | activity change, negative = cytotoxicity [16] -14.9% [at 17.9 µM] | fluorescence, relative to Rose Bengal [3] 0.266% [at 13.4 µM] | fluorescence, % of fluorescein control [4] -0.0606% [at 13.4 µM] | fluorescence, % of triamterene [5] 0.1% [at 13.4 µM] | fluorescence, % of fluorescent control [7] 0.102% [at 13.4 µM] | activity change [8] -0.0067% [at 13.4 µM] | fluorescence, % of fluorescent control [9] -0.0269% [at 13.4 µM] | fluorescence, % of Rose Bengal [10] 0.0345% [at 13.4 µM] | fluorescence, % of fluorescent control [11] 0.066% [at 13.4 µM] | fluorescence, % of fluorescein control [12] -0.002% [at 13.4 µM] | fluorescence, % of fluorescent control [13] 0.0691% [at 13.4 µM] | activation [18] -0.909% [at 15 µM] | Potency [14]
